# Measured values: PubChem BioAssay
# How the values were obtained:
# PEG-3 [1] = target: PEG-3 (UniProt Q6IN02); assay: Peg3 promoter luciferase inhibitors, potency, dose response, cell-based, HeLa, CREF/GAPDH counter-screen panel (AID 624167); conditions: CREF/GAPDH counter-screens; HeLa PEG-Prom luciferase reporter, overnight, run 1, dose range 1, at 100 µM (top of the series) unless noted
# PEG-3 [2] = target: PEG-3 (UniProt Q6IN02); assay: as above; conditions: CREF/GAPDH counter-screens; HeLa PEG-Prom luciferase reporter, overnight, run 2, dose range 1, at 100 µM (top of the series) unless noted
# [3] = inhibitors of PAF-induced NFkB signaling in CF airway cells, dose response, cell-based, uHTS hits, panel, cytotoxicity readout (AID 624344); conditions: CF bronchial epithelial cells, PAF-induced NFkB reporter inhibition, with PAF, run 1; at 79 µM (top of the series) unless noted
# [4] = as above; conditions: CF bronchial epithelial cells, PAF-induced NFkB reporter inhibition, with PAF, run 2; at 79 µM (top of the series) unless noted
# [5] = target: Tumor necrosis factor receptor superfamily member 10B (Homo sapiens) (UniProt O14763); assay: caspase-8 TRAIL sensitization, hit retest, confirmation, cell-based, NB7+caspase-8, with/without TRAIL, luminescence panel (AID 651596); conditions: NB7 neuroblastoma + caspase-8, TRAIL sensitization, luminescence viability, with TRAIL, mean of runs, at 10 µM, stronger effect = higher value
# Tumor necrosis factor receptor superfamily member 10B (Homo sapiens), sequence (O14763 whole entry, looked up): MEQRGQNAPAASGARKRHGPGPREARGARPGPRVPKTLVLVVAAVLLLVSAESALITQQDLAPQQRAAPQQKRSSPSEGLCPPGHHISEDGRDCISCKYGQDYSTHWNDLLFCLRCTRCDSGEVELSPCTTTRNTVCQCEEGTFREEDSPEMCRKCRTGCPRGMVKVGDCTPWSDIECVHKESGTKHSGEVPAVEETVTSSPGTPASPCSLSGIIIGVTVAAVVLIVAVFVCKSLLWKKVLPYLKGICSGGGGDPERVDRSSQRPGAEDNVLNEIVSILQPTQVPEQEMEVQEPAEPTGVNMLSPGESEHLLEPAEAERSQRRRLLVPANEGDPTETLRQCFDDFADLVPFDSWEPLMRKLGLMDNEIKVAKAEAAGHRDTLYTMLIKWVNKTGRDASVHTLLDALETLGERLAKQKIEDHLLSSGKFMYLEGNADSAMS
# [6] = as above; conditions: NB7 neuroblastoma + caspase-8, without TRAIL, luminescence viability, without TRAIL, mean of runs, at 10 µM
# Rat fibroblasts (CREF) [7] = assay: Peg3 promoter luciferase inhibitors, potency, dose response, cell-based, HeLa, CREF/GAPDH counter-screen panel (AID 624167); conditions: CREF/GAPDH counter-screens; run 1, dose range 1, at 100 µM (top of the series)
# Rat fibroblasts (CREF) [8] = assay: as above; conditions: CREF/GAPDH counter-screens; run 2, dose range 1, at 100 µM (top of the series)
# PEG-3, sequence (Q6IN02 whole entry, looked up): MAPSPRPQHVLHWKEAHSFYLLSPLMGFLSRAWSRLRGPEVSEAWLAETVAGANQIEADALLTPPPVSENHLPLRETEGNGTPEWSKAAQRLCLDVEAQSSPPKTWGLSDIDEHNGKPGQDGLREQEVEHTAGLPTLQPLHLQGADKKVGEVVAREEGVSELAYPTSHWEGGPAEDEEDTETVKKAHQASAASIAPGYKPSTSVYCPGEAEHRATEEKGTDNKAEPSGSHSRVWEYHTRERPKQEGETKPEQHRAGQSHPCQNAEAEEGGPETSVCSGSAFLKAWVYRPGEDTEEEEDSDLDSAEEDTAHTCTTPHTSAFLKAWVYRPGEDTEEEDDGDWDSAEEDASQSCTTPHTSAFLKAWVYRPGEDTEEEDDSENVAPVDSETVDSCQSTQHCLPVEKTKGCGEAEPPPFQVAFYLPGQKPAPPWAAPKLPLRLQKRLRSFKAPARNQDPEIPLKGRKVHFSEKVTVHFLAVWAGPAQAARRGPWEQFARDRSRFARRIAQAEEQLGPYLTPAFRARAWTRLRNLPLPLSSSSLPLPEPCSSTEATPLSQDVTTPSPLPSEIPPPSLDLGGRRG
smiles,measurement,setting,value
FC(F)Sc1ccc(NC(=S)NC(c2ccccc2)c2ccccc2)cc1,inhibition,PEG-3 [1],99.8%
same,inhibition,PEG-3 [2],96.5%
same,inhibition,[3],116%
same,inhibition,[4],103%
Cc1cc2sc3ccc(C#CC4(O)CCCCC4)cc3c(=O)c2cc1C,inhibition,PEG-3 [1],84.2%
same,inhibition,PEG-3 [2],93.8%
same,activity,[5],91.2%
same,activity,[6],90.1%
CN(C)c1ccc(C(C(=O)NCc2ccccc2)N(Cc2ccco2)C(=O)c2snc(C(N)=O)c2N)cc1 (stereo unspecified),inhibition,PEG-3 [1],21.1%
same,inhibition,PEG-3 [2],29.3%
same,inhibition,[3],109%
same,inhibition,[4],104%
COc1cccc(-c2nnc3n2N=C(C(C)(C)C)CS3)c1,inhibition,PEG-3 [1],98.1%
same,inhibition,PEG-3 [2],99%
same,inhibition,[3],105%
same,inhibition,[4],114%
CCOc1cc(/C=N/N=C(N)N)ccc1OCc1ccc(Cl)cc1,inhibition,PEG-3 [1],99.3%
same,inhibition,PEG-3 [2],98.5%
same,activity,[5],70%
same,activity,[6],96.9%
Clc1cccc(-c2nc(-c3ccccn3)no2)c1,inhibition,PEG-3 [1],89.2%
same,inhibition,PEG-3 [2],92.5%
same,inhibition,Rat fibroblasts (CREF) [7],96.4%
same,inhibition,Rat fibroblasts (CREF) [8],94.4%
same,activity,[5],84.3%
same,activity,[6],82.3%
Cc1ccc(C(=O)NCCc2cccs2)cc1,inhibition,PEG-3 [1],92.3%
same,inhibition,PEG-3 [2],49.8%
same,activity,[5],76.6%
same,activity,[6],75.8%
Cc1cc(C)c2sc(N(CCCN(C)C)C(=O)c3ccc(S(=O)(=O)N4CCCc5ccccc54)cc3)nc2c1,inhibition,PEG-3 [1],97.5%
same,inhibition,PEG-3 [2],99.2%
same,activity,[5],31.6%
same,activity,[6],32.4%
CC(/C=C/c1ccccc1)=N/NC(=O)c1cc([N+](=O)[O-])cc([N+](=O)[O-])c1,inhibition,PEG-3 [1],94.6%
same,inhibition,PEG-3 [2],86.3%
same,inhibition,Rat fibroblasts (CREF) [7],47.1%
same,activity,[5],21.2%
same,activity,[6],30.8%
NC(=O)c1nsc(C(=O)N(c2ccccc2F)C(C(=O)NCc2ccc(F)cc2)c2ccc(O)cc2)c1N (stereo unspecified),inhibition,PEG-3 [1],101%
same,inhibition,PEG-3 [2],99.2%
same,inhibition,[3],106%
same,inhibition,[4],98.8%
O=C(CCl)N1N=C(c2ccco2)CC1c1cccs1 (stereo unspecified),inhibition,PEG-3 [1],101%
same,inhibition,PEG-3 [2],99.3%
same,activity,[5],98.5%
same,activity,[6],97.8%
C=C1C(=O)[C@]23C[C@H]1CCC2[C@]1(C)C(=O)CC[C@@](C)(C(=O)O)C1C[C@@H]3O (stereo partly specified),inhibition,[3],98.9%
same,inhibition,[4],89.8%
COc1cc(NC(=O)c2c(F)c(F)c(F)c(F)c2F)c(OC)cc1Cl,inhibition,PEG-3 [1],99.8%
same,inhibition,PEG-3 [2],96.5%
same,activity,[5],85.1%
same,activity,[6],64.5%
Cc1ccc(S(=O)(=O)Nc2cccc3ncccc23)s1,inhibition,[3],107%
same,inhibition,[4],97%
Cc1ccc2sc(N(CCCN(C)C)C(=O)c3ccc(S(=O)(=O)N(C)Cc4ccccc4)cc3)nc2c1C,inhibition,PEG-3 [1],102%
same,inhibition,PEG-3 [2],99.1%
same,activity,[5],44%
same,activity,[6],32.9%
COc1ccc(/C=N/Nc2nc(-c3cccnc3)nc3ccccc23)cc1OC,inhibition,[3],108%
same,inhibition,[4],96.6%
Cc1cc(C)c2sc(N(CCCN(C)C)C(=O)c3ccc(S(=O)(=O)N(C)C4CCCCC4)cc3)nc2c1,inhibition,PEG-3 [1],98.8%
same,inhibition,PEG-3 [2],101%
same,activity,[5],17.8%
same,activity,[6],4.92%
C#CCN(C[C@@H]1[C@@H](OC(=O)NCc2ccco2)[C@@H](OC(=O)NCc2ccco2)Cn2c(=O)ccc(=O)n21)S(=O)(=O)c1ccc(C)cc1,inhibition,[3],98.7%
same,inhibition,[4],111%
Cc1cccc(-n2ncc3c(N(C)C4CCCCC4)ncnc32)c1,inhibition,PEG-3 [1],89%
same,inhibition,PEG-3 [2],91.4%
same,activity,[5],89.4%
same,activity,[6],88%
Cc1ccc(-c2cc(C(=O)N/N=C/c3c(C)nn(-c4ccccc4)c3C)[nH]n2)cc1,inhibition,[3],62.7%
same,inhibition,[4],88.3%
Cc1cc(C(=O)COC(=O)c2ccccc2Br)c(C)n1CC1CCCO1 (stereo unspecified),inhibition,PEG-3 [1],95.8%
same,inhibition,PEG-3 [2],85.4%
same,activity,[5],68.1%
same,activity,[6],74.3%
COCCn1c(C)cc(C(=O)COC(=O)c2ccccc2Br)c1C,inhibition,PEG-3 [1],95.9%
same,inhibition,PEG-3 [2],94.1%
same,activity,[5],79.5%
same,activity,[6],76.5%
CCCCCCCCCCCCCCCC(O)C[N+](C)(C)CCO (stereo unspecified),inhibition,PEG-3 [1],102%
same,inhibition,PEG-3 [2],98.9%
same,activity,[5],95.8%
same,activity,[6],97.1%
O=C(Nc1ccccc1)NN(C(=O)CCl)c1ccccc1,inhibition,PEG-3 [1],102%
same,inhibition,PEG-3 [2],101%
same,activity,[5],98.3%
same,activity,[6],98.3%
COc1ccccc1N(C(=O)CCl)c1cn(C(C)=O)c2ccccc12,inhibition,PEG-3 [1],98.1%
same,inhibition,PEG-3 [2],102%
same,activity,[5],99.5%
same,activity,[6],98.3%
Cc1ccc2sc(N(CCCN(C)C)C(=O)c3ccc(S(=O)(=O)N4CCc5ccccc5C4)cc3)nc2c1C,inhibition,PEG-3 [1],82.2%
same,inhibition,PEG-3 [2],74.5%
same,activity,[5],75%
same,activity,[6],87%
Cc1c(-c2ccccc2)oc2c(C(=O)N3CCN(c4ccc([N+](=O)[O-])cc4)CC3)cccc2c1=O,inhibition,[3],105%
same,inhibition,[4],93.8%
O=C(NC1CCCCC1)C(c1cccnc1)N(C(=O)CCl)c1cccc(Cl)c1 (stereo unspecified),inhibition,PEG-3 [1],97.7%
same,inhibition,PEG-3 [2],102%
same,activity,[5],99.3%
same,activity,[6],99.5%
CCOc1cccc2sc(N(CCCN(C)C)C(=O)c3ccc(S(=O)(=O)N(C)Cc4ccccc4)cc3)nc12,inhibition,PEG-3 [1],99.3%
same,inhibition,PEG-3 [2],101%
same,activity,[5],28.6%
same,activity,[6],-0.65%
O=C(CCl)Nc1cccc(-c2cnc3ccccc3n2)c1,inhibition,PEG-3 [1],101%
same,inhibition,PEG-3 [2],98.6%
same,activity,[5],99.3%
same,activity,[6],99.2%
